Compound activity deposited in PubChem BioAssay by National Center for Advancing Translational Sciences (NCATS).
This is a sample that favours compounds with a hit; in the whole collection about 3.6% have one here.
IMPase Li inh: IMPase inhibition in cells with lithium potentiation | 210,000 tested, 0.35% active | AID 1457 | Potency, µM (doses to about 59.4 µM), inactives show top-dose activity, negative = IMPase inhibition, hits mostly inhibitors | CHO-M1 cells, IP1 TR-FRET (IP-One), carbachol + lithium;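 also: IP1 builds up when IMPase is blocked and the TR-FRET signal falls; plate controls were basal vehicle for no effect and high inhibitor control for full effect; nearly all actives have a fitted effect of over 50% in size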
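Concentration–response in CHO-M1 cells, lithium-potentiated; 30 min at 37C. IP1 detected by competitive TR-FRET after 10 min lysis at RT. Hill-fitted AC50.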
GCN5L2 inh: blocks human GCN5L2 histone acetyltransferase; GCN5L2 HAT assay, ThioGlo1 CoA-SH fluorescence; Q92830; AID 504327; Potency, µM (highest dose often 58.9 µM), inactives show top-dose activity change, negative = inhibition, hits mostly inhibitors; 390,000 tested, 0.21% active; also: % is scaled to controls: 0 for no effect and ±100 for the full control effect
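Enzyme at 20nM final was mixed with library compounds for 15 min at room temperature. Peptide H3(1-25) at 75uM, acetyl-CoA at 70uM and ThioGlo1 at 50uM were then added. Plates were read immediately and after 20 min (Ex340nm/Em540nm).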
Epigenetic reg: epigenetic control regulation, reporter derepression; murine LDR cells, GFP reporter derepression, 30 h; Potency, µM (series often up to 53.9 µM), inactives show at the highest dose GFP activation, hits mostly activators; 280,000 tested, 0.2% active; AID 1865; also: % of control where 0% means no effect; nearly all actives have a fitted effect of over 60% in size
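Derepression of a silenced CMV-GFP reporter in murine LDR cells is scored by enumerating GFP-positive cells with a laser-scanning microplate cytometer after 30 hours of treatment at 37 C.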
KDM4E inh: JMJD2E (human) inhibition | B2RXH2 | JMJD2E catalytic domain, FDH-coupled NADH fluorescence (FDH is formaldehyde dehydrogenase) | Potency, µM (titrated, usually from 57.1 µM), without a hit: at the top dose activity change, negative = inhibition, usual class: inhibitors | 230,000 tested, 1.6% active; active = well fitted inhibition curve with a large enough effect, not every such curve was filed as active; inconclusive = small, poorly fitted or top-dose-only effect, or another doubt; inactive = no such curve, though single readings can be large or run the other way;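 also: 0% = wells with enzyme and -100% = buffer wells without enzyme; nearly all actives have a fitted effect of over 50% in size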
Target sequence (B2RXH2 1-337 limits assumed): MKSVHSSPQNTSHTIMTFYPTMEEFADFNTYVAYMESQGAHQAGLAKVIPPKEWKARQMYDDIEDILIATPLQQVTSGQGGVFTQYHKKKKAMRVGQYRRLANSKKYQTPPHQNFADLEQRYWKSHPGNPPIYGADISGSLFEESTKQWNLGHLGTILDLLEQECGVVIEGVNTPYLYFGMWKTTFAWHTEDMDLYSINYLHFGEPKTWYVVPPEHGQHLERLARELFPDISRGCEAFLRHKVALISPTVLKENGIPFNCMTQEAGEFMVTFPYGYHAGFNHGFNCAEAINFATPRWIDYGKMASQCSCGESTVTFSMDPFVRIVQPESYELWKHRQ
NPSR antagonist: antagonists of human neuropeptide S receptor cAMP signaling. Q6W5P4. CHO-NPSR cells, cAMP TR-FRET, antagonist mode. Potency, µM (series often up to 38.3 µM), for the others: top-dose activity change, negative = inhibition, hits mostly inhibitors. 220,000 tested, 1% active. AID 1461; also: % is scaled to controls: 0 for no effect and ±100 for the full control effect; nearly all actives have a fitted effect of over 50% in size
Target sequence (Q6W5P4 whole entry, looked up): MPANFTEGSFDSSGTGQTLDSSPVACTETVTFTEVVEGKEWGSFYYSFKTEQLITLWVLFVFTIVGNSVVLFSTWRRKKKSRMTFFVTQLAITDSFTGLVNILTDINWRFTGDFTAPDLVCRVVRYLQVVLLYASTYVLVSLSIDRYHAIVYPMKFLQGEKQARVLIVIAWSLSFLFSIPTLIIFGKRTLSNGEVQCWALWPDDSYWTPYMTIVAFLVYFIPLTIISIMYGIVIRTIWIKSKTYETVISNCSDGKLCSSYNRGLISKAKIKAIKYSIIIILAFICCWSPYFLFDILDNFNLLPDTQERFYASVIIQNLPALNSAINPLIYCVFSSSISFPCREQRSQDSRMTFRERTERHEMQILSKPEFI
Sfp inh: inhibitors of Bacillus subtilis Sfp phosphopantetheinyl transferase; 310,000 tested, 3.5% active; Potency, µM, without a hit: largest response in the series, negative = inhibition, actives largely listed as inhibitors; Biochemical Sfp PPTase activity, qHTS; AID 1490; Q9F4F7;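 also: the enzyme is Sfp with the accession as filed and its product quenches rhodamine fluorescence; 0% = enzyme reaction without inhibitor and -100% = no enzyme wells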
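Fluorescence-quenching assay with 15 nM Sfp, 5 uM rhodamine-CoA and 12.5 uM BHQ-2-labelled ybbR peptide in pH 7.6 Hepes/MgCl2 buffer. Enzyme was pre-incubated with compound for 15 min at room temperature. Rate was taken from the 30-min fluorescence change (525/598 nm).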
Active calls of the source: *; ? = inconclusive; . = no result shown; ! = not confirmed by another sample; [ ] = remark or other dose. Unless noted, calls follow the shape of the dose curve; as a rule, active = well fitted curve in the direction sought with a large enough effect; inconclusive = small, poorly fitted or top-dose-only effect, or another doubt; inactive = no such curve, though single readings can be large; an effect the other way counts as inactive or inconclusive. Potency is read from the fitted curve at half-maximal effect.

SMILES | IMPase Li inh | GCN5L2 inh | Epigenetic reg | KDM4E inh | NPSR antagonist | Sfp inh
COc1ccc(NC(=S)Nc2ccccc2)c(OC)c1 | -5% | -3% | -2% | -5% | 3% | -18%
Cc1cccc(C2=N[C@@H](CC(C)C)CO2)c1 | -1% | -26%[135 µM] | -1%[96.6 µM] | . | . | 6%
Cc1ccc(C2/C(=C(/O)c3ccc(Br)cc3)C(=O)C(=O)N2Cc2ccco2)o1 (stereo unspecified) | -10%[38.3 µM] | -8% | -3% | -7% | -15%[46.1 µM] | 3.5µM*
CCOC(=O)c1sc(=S)n(CC)c1NC(=O)c1ccccc1 | . | -3% | -1% | -4% | 2% | 23%
O=C(NCCCCc1ccccc1)C12CN(Cc3ccccc3)CC1C(c1cccc([N+](=O)[O-])c1)=NO2 (stereo unspecified) | -1% | -3% | -1% | -7% | -27%[46.1 µM] | 8%
COc1cccc(Cn2c(CNC(=O)Cc3cccc(C)c3)nc3cccnc32)c1 | . | -6% | 0% | . | . | .
CCCCn1cc[n+](C)c1 | . | 14% | . | . | . | 5%
COc1cc(C)c(/C=C/C(C)=C/C=C/C(C)=C/C(=O)O)c(C)c1C | 21% | 25µM* | 3% | . | . | -13%
O=C(N/N=C/c1ccc(-c2ccccc2[N+](=O)[O-])o1)[C@H]1C[C@@H]1c1ccccc1 | -2% | -12% | 2% | 11% | -9% | 25µM*
Cc1nc2c(C)cccc2c(SC(=N)N)c1CC=C(Cl)Cl | . | -13% | -1% | -7% | -6%[7.67 µM] | ?
O=C(O)/C(=C/c1ccco1)NC(=O)c1ccccc1 | -2% | -1% | 0% | -5% | 17% | -19%
O=C(C[n+]1ccc2ccccc2c1)c1cccc2ccccc12 | 14% | -13% | 0% | -21% | -17% | -13%
Cc1cccc(NC(=O)Cc2ccc(NC3=NC4CS(=O)(=O)CC4S3)cc2)c1 (stereo unspecified) | . | 22µM* | . | . | . | 7%
COC(=O)CSc1nc(N)c2c3c(sc2n1)C(c1ccccc1)SC(c1ccccc1)C3 (stereo unspecified) | 4% | -6% | ? | ? | 13µM* | 40µM*
COc1ccc(OC)c(/C=C2\Oc3cc(OCC(=O)N4CCC(C(=O)O)CC4)ccc3C2=O)c1 | . | -17% | . | . | . | 16µM*
CC(C)c1cc(=O)oc2c3c4c(cc12)CCCN4CCC3 | -14%[38.3 µM] | ? | 15% | ? | -1%[46.1 µM] | -24%
CC(=O)OC[C@@H]1O[C@@H](O/N=C2/C[C@@H](O)[C@@H](O)[C@@H]3[C@@H]4C(=O)N(c5cccc(Oc6ccccc6)c5)C(=O)[C@H]4CC[C@H]23)[C@H](OC(C)=O)[C@H](OC(C)=O)[C@@H]1OC(C)=O | . | . | 0%[10.1 µM] | . | . | 6%
CCSc1cnn(-c2ccccc2)c(=O)c1SCC | 10µM* | -5% | 3% | -2% | 13µM* | 8%
COc1ccc(OCCCC(=O)Nc2nc(-c3ccccn3)cs2)cc1 | 13% | -18% | -1% | -13% | -27% | 40µM*
Cn1c(-c2ccccc2)c(C(=O)CC#N)c2ccccc21 | 7% | -7% | -1% | -2% | -5% | 13%
O=C(O)C1CSC(c2ccco2)N1 (stereo unspecified) | -6% | ? | -2% | ? | 4% | ?
CCn1c(C)c(C(C)=O)c(N2CCN(c3ccccc3)CC2)nc1=S | 19%[38.3 µM] | 5% | 1% | ? | -16%[46.1 µM] | 56µM*
COc1ccc(C(=O)c2ccccc2)c2c(O)ccc(C(=O)c3ccccc3)c12 | 49%[38.3 µM] | -4% | -2% | -2% | ? | 2%
O=c1c2sc3ccccc3c2[nH]c(=S)n1CCN1CCOCC1 | -5% | -19% | 0% | ? | -34% | 45µM*
Cn1cc(C(=O)N/N=C/C2=C(N3CCOCC3)C(=C\c3ccccc3)/CC2)ccc1=O | 25% | 2% | 2% | 0% | -9% | -6%
SMILES | IMPase Li inh | GCN5L2 inh | Epigenetic reg | KDM4E inh | NPSR antagonist | Sfp inh
O=C(CBr)N1CCc2ccccc2C(c2ccccc2)C1 (stereo unspecified) | . | -4% | ? | 8% | 4% | 32µM*
CC1CN(c2snnc2C=C2C(=O)OC(C)(C)OC2=O)CC(C)O1 (stereo unspecified) | 7% | -2% | -1% | -18% | 6% | 50µM*
Cc1ccc(CNC(=O)N2CCN(c3ccc(C)cc3)CC2)cc1 | . | -5% | . | . | . | 8%
O=C(CNCC1CCCO1)NCc1ccco1 (stereo unspecified) | -4% | -1% | -1% | 6% | -29% | 45µM*
COc1ccc(-c2noc(COc3ccc4c(c3)OCO4)n2)cc1 | ? | 2% | 1% | 18% | -16%[46.1 µM] | 10µM*
CC1CCC2(CC1)NC(=S)N(c1ccccc1)N2 (stereo unspecified) | -9%[38.3 µM] | ? | 0% | ? | -5%[46.1 µM] | 56µM*
COc1cc(NC(=O)c2cc(-c3ccco3)on2)c(OC)cc1Cl | 11µM* | -6% | 1% | ? | 8%[46.1 µM] | 8%
Cn1c(=O)c2ccccc2n2c(=S)[nH]nc12 | . | -5% | . | . | . | 50µM*
O=C(CCc1nnc2n(Cc3ccccc3Cl)c(=O)c3ccccc3n12)Nc1ccccc1 | . | 3% | 3% | . | . | .
Cc1cc(C)c(NC(=S)NCC2CCN(C(C)c3ccccc3)C2)c(C)c1 (stereo unspecified) | 5% | -10% | 1% | -3% | 0% | 3.5µM*
O=c1c2[nH]c3ccccc3c2ncn1CCC1=CCCCC1 | ? | -10% | 1% | -19% | 6%[46.1 µM] | 27%
Cc1nc2cnc(Nc3ccccc3)nc2n(CCc2ccccc2)c1=O | 11% | -8% | . | . | . | -11%
COC(=O)CCCC1=CC2=C(c3ccccc3)C(=O)C(C)(OC(=O)C3CCCC3)C(=O)C2=CN1Cc1ccco1 (stereo unspecified) | 12% | -18% | 3% | 18µM* | -13% | 56µM*!
c1ccc(CCn2cnc3ccccc32)cc1 | 1% | -14% | -1% | 4% | 11% | 15%
CCN(CC)c1ccc(NC(=O)c2c(C)nn(-c3ccc(F)cc3)c2-n2cccc2)c(C)c1 | . | -7% | 0% | . | . | .
Cc1ccc(/C=C2\C(=O)ON=C2c2ccccc2)o1 | -3% | -1% | -1% | 8% | -10% | 15%
O=C(NCCCN1CCCC1)c1ccc2c(Cl)c3c(nc2c1)CCCC3 | 23% | -2% | 0% | -18% | -39% | 79µM*
C/C(CCC(=O)OC[C@@H]1O[C@H](C#Cc2ccccc2)C=C[C@@H]1Oc1ccc(C)cc1)=N/OC[C@@H](O)[C@H]1O[C@H]2OC(C)(C)O[C@H]2[C@@H]1O | . | . | 0%[10.1 µM] | . | . | 14%
